Common to all, as to test: DAPPL (digital affinity profiling via proximity ligation, sequencing); 10 mM Tris-HCl pH 7.5, 50 mM NaCl, 1 mM DTT, 4% glycerol, room temperature, 30 min; GST-TFs on glutathione beads, 16-mer random dsDNA library, 0.1% formaldehyde crosslink after washing; high values mean tight binding
Conditions in all cases: protein: recombinant; tags: N-terminal GST; dsDNA, one strand shown

One assay deals with T1, ELK1 (Homo sapiens, UniProt P19419 1-428).
T1 sequence: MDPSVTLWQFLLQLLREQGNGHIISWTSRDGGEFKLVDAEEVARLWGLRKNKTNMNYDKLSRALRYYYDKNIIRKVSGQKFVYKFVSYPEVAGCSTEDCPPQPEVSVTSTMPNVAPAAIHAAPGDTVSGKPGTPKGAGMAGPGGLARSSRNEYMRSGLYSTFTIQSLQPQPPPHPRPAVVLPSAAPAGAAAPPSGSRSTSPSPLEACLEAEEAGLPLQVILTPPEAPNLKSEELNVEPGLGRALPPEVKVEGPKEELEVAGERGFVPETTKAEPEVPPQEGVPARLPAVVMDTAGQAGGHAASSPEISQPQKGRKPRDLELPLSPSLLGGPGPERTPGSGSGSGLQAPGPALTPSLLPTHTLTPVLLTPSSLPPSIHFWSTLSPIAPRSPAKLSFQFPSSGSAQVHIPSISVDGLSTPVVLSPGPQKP
The gist of the method: (§1)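 GST fusions of human transcription factors were expressed in yeast and captured with glutathione beads. Once given DNA barcodes and pooled alongside a tag-only sample, they were incubated for 30 min at room temperature with 200 nmole of a random double-stranded 16-mer DNA library in Tris/NaCl/DTT/glycerol buffer, then washed, crosslinked (0.1% formaldehyde), proximity-ligated, PCR-amplified and sequenced on an Illumina NextSeq500. The binding signal of each hexamer is its read frequency for a factor divided by its frequency for the tag-only sample.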

For the next assay, the target named is T2, GABPA (Homo sapiens, UniProt Q06546 1-454).
T2 sequence: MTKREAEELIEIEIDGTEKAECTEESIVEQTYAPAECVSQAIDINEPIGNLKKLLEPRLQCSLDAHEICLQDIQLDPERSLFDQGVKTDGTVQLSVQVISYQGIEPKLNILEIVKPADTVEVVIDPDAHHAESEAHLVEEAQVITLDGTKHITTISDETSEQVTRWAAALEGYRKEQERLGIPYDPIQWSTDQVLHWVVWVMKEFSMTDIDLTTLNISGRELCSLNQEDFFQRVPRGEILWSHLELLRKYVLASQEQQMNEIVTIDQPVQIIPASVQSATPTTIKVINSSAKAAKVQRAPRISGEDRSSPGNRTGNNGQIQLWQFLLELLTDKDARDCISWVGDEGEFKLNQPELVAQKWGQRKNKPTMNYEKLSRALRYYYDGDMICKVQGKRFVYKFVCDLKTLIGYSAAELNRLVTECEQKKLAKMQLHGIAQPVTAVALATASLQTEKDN
Put shortly: as §1

In another assay the target is T3, ERG (Homo sapiens, UniProt P11308 1-479).
T3 sequence: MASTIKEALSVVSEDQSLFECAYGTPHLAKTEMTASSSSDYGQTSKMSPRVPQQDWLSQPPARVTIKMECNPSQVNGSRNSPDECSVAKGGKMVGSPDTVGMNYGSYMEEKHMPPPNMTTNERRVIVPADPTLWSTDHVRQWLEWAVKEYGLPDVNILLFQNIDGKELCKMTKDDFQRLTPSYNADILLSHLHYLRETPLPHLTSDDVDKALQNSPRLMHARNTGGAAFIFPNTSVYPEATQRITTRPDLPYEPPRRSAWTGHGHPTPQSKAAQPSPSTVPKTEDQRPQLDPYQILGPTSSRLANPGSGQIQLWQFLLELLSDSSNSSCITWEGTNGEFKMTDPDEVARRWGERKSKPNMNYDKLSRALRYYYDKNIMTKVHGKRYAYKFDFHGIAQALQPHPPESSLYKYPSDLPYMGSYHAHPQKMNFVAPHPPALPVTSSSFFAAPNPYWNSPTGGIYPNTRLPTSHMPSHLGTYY
The gist of the method: as §1

The target of a further assay is ELF1 (Homo sapiens, UniProt P32519 1-619). The gist of the method:
as §1

A further assay concerns the target T4, EHF (Homo sapiens, UniProt Q9NZC4 1-300).
T4 sequence: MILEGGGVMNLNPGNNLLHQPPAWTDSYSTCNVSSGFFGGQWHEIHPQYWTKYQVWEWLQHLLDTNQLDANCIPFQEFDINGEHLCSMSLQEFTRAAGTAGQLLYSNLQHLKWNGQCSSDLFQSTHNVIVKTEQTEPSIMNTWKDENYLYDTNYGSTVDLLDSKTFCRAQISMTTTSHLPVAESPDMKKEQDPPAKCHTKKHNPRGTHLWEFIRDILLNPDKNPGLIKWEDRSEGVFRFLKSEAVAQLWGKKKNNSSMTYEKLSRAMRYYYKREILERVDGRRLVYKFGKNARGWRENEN
Put shortly:
as §1

A further assay has as its target SPI1 (Homo sapiens, UniProt P17947 1-270). The gist of the method:
as §1

The next assay deals with SPIB (Homo sapiens, UniProt Q01892 1-262). Put shortly:
as §1

The target of the next assay is T5, FEV (Homo sapiens, UniProt Q99581 1-238).
T5 sequence: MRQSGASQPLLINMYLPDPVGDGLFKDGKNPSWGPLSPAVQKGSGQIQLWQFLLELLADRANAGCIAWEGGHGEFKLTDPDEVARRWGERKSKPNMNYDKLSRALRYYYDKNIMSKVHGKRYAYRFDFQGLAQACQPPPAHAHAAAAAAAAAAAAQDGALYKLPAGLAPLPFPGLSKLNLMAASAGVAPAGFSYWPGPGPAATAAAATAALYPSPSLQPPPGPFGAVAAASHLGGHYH
Put shortly: as §1

The target of another assay is ETV5 (Homo sapiens, UniProt P41161 1-510). Put shortly:
as §1

The target of another assay is ELF4 (Homo sapiens, UniProt Q99607 1-663). The gist of the method:
as §1

ELF1, sequence (P32519 whole entry): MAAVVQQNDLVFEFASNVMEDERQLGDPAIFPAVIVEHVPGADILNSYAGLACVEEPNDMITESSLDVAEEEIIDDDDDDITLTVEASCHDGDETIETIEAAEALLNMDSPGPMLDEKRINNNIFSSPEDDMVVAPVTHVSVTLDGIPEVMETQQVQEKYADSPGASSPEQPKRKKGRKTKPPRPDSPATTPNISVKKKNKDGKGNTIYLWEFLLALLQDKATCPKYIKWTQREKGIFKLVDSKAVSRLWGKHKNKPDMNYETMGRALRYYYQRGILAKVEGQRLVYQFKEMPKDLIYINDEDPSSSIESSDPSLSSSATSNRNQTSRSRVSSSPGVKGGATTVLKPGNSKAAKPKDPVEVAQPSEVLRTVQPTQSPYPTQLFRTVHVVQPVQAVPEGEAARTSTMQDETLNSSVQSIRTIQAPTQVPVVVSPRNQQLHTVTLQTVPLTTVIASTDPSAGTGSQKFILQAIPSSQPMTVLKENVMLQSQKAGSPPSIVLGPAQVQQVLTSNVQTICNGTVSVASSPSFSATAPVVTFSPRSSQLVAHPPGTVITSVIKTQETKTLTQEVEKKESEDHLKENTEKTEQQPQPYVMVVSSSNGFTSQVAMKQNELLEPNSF
ELF4, sequence (Q99607 whole entry): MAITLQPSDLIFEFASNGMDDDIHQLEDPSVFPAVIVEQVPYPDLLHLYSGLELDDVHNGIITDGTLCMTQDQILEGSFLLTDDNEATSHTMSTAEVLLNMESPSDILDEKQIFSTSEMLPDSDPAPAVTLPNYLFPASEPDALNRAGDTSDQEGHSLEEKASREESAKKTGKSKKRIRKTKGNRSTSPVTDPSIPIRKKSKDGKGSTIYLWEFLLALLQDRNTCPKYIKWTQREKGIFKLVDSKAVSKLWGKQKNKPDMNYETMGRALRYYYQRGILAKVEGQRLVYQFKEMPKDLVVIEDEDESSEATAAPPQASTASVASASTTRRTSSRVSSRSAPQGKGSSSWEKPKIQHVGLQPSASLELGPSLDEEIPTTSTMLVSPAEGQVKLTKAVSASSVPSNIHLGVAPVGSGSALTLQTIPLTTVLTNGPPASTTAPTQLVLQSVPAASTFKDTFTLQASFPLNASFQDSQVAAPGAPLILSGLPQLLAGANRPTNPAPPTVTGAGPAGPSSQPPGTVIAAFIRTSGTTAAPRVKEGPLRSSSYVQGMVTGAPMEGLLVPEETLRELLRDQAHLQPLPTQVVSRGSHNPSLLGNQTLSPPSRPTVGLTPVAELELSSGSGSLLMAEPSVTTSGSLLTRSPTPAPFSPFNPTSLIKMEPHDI
ETV5, sequence (P41161 whole entry): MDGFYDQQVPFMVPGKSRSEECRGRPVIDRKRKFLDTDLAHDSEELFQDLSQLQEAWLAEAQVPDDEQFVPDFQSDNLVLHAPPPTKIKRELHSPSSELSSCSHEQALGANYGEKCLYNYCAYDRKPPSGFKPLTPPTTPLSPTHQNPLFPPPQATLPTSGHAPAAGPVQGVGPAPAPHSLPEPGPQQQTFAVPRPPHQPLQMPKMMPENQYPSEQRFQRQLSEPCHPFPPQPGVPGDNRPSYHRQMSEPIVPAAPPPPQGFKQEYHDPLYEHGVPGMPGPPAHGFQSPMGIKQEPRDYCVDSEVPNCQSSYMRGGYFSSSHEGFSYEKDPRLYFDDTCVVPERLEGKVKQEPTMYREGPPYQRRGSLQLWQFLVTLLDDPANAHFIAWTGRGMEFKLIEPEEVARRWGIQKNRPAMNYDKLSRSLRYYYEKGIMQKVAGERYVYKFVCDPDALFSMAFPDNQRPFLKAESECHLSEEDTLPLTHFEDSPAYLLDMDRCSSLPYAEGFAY
SPIB, sequence (Q01892 whole entry): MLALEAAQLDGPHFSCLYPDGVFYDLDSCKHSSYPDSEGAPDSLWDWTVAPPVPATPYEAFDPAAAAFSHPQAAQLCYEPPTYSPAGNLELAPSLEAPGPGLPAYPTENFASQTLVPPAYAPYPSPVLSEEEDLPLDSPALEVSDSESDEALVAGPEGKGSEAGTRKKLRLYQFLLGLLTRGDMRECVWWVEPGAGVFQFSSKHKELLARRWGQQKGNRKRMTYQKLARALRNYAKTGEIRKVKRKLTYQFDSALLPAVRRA

For CATGCA, the binding signal is 1.08 fold enrichment (6-mer frequency, TF over GST control) with ELK1; 1.16 fold enrichment (6-mer frequency, TF over GST control) in the assay with GABPA; 1.04 fold enrichment (6-mer frequency, TF over GST control) with ERG; 1.1 fold enrichment (6-mer frequency, TF over GST control) with ELF1; 1.12 fold enrichment (6-mer frequency, TF over GST control) with EHF; 1.02 fold enrichment (6-mer frequency, TF over GST control) with SPI1. The binding signal in the assay with SPIB was 1.07 fold enrichment (6-mer frequency, TF over GST control); with FEV, 1.1 fold enrichment (6-mer frequency, TF over GST control); with ETV5, 1.1 fold enrichment (6-mer frequency, TF over GST control); in the assay with ELF4, 1.11 fold enrichment (6-mer frequency, TF over GST control).

Values taken from publication PMC7862700, “An all-to-all approach to the identification of sequence-specific readers for epigenetic DNA modifications on cytosine”.
